Out of some 5,500 compounds screened, about 2,000 (36%) were called active. About 18% were inconclusive and are not listed. Rule as the data show it: active = normalized growth mostly below about 0.91 (no sharp cut-off); inconclusive = no clear call, values can overlap the other calls; inactive = mostly above about 0.92. The list shows a part of the results.
Assay: chemical genetic growth profiling, strain panel (AID 1159580);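 also: tested at 20 µM; growth read once vehicle control cultures reached saturation at 30 °C; 1 = growth at the plate median or of vehicle wells; lower values mean less growth of the strain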
Details: growth OD
[1] = S. cerevisiae deletion strains, locus YAL013W, strain DEP1, hits give low values
[2] = S. cerevisiae deletion strains, locus YBR229C, strain ROT2, hits give low values
[3] = S. cerevisiae deletion strains, locus YDL101C, strain DUN1, hits give low values
[4] = S. cerevisiae deletion strains, locus YDR150W, strain NUM1, hits give low values
[5] = S. cerevisiae deletion strains, locus YEL061C, strain CIN8, hits give low values
[6] = S. cerevisiae deletion strains, locus YGR078C, strain PAC10, hits give low values
[7] = S. cerevisiae deletion strains, locus YHR030C, strain SLT2, hits give low values
[8] = S. cerevisiae deletion strains, locus YJR043C, strain POL32, hits give low values
[9] = S. cerevisiae deletion strains, locus YJR075W, strain HOC1, hits give low values
[10] = S. cerevisiae deletion strains, locus YLR039C, strain RIC1, hits give low values
[11] = S. cerevisiae deletion strains, locus YLR262C, strain YPT6, hits give low values
[12] = S. cerevisiae deletion strains, locus YMR263W, strain SAP30, hits give low values
[13] = S. cerevisiae deletion strains, locus YMR307W, strain GAS1, hits give low values
[14] = S. cerevisiae deletion strains, locus YNL153C, strain GIM3, hits give low values
[15] = S. cerevisiae deletion strains, locus YNL322C, strain KRE1, hits give low values
[16] = S. cerevisiae deletion strains, locus YOL006C, strain TOP1, hits give low values
[17] = S. cerevisiae deletion strains, locus YPL055C, strain LGE1, hits give low values
[18] = S. cerevisiae deletion strains, locus YPL241C, strain CIN2, hits give low values

Measured: normalized growth

CCCCCCC(C)OC(=O)COc1cc(Cl)c(Cl)cc1Cl (stereo not drawn)
inactive: [1] 0.994 | S. cerevisiae deletion strains, locus YBR021W, strain FUR4, hits give low values 0.985 | [2] 1 | S. cerevisiae deletion strains, locus YCL029C, strain bik1, hits give low values 0.992 | S. cerevisiae deletion strains, locus YDL035C, strain GPR1, hits give low values 1 | S. cerevisiae deletion strains, locus YDL074C, strain BRE1, hits give low values 1 | [3] 1 | S. cerevisiae deletion strains, locus YDL134C, strain PPH21, hits give low values 1.01 | S. cerevisiae deletion strains, locus YDL185W, strain tfp1, hits give low values 0.995 | S. cerevisiae deletion strains, locus YDL192W, strain arf1, hits give low values 0.995 | S. cerevisiae deletion strains, locus YDR101C, strain arx1, hits give low values 0.993 | [4] 1 | S. cerevisiae deletion strains, locus YDR162C, strain NBP2, hits give low values 0.964 | S. cerevisiae deletion strains, locus YDR318W, strain mcm21, hits give low values 0.989 | S. cerevisiae deletion strains, locus YDR388W, hits give low values 0.992 | S. cerevisiae deletion strains, locus YDR502C, strain sam2, hits give low values 0.997 | [5] 1 | S. cerevisiae deletion strains, locus YER110C, hits give low values 0.993 | S. cerevisiae deletion strains, locus YER155C, strain BEM2, hits give low values 0.984 | S. cerevisiae deletion strains, locus YER167W, strain BCK2, hits give low values 0.995 | S. cerevisiae deletion strains, locus YGL078C, strain dbp3, hits give low values 0.985 | S. cerevisiae deletion strains, locus YGL086W, strain mad1, hits give low values 0.988 | S. cerevisiae deletion strains, locus YGL248W, strain PDE1, hits give low values 0.993 | [6] 0.995 | S. cerevisiae deletion strains, locus YGR135W, strain pre9, hits give low values 0.994 | S. cerevisiae deletion strains, locus YGR229C, strain SMI1, hits give low values 0.952 | S. cerevisiae deletion strains, locus YGR252W, strain gcn5, hits give low values 0.99 | [7] 0.978 | S. cerevisiae deletion strains, locus YHR079C, strain IRE1 (second series), hits give low values 0.986 | S. cerevisiae deletion strains, locus YHR094C, strain hxt1, hits give low values 0.983 | S. cerevisiae deletion strains, locus YHR129C, strain ARP1, hits give low values 1 | S. cerevisiae deletion strains, locus YHR200W, strain rpn10, hits give low values 0.987 | S. cerevisiae deletion strains, locus YIL066C, strain RNR3, hits give low values 0.975 | S. cerevisiae deletion strains, locus YIL073C, strain SPO22, hits give low values 0.948 | S. cerevisiae deletion strains, locus YIL125W, strain kgd1, hits give low values 0.988 | S. cerevisiae deletion strains, locus YIR030C, strain dcg1, hits give low values 0.983 | S. cerevisiae deletion strains, locus YJL095W, strain BCK1, hits give low values 0.997 | S. cerevisiae deletion strains, locus YJL134W, strain LCB3, hits give low values 1.01 | S. cerevisiae deletion strains, locus YJL168C, strain set2, hits give low values 0.988 | S. cerevisiae deletion strains, locus YJL187C, strain SWE1 (second series), hits give low values 0.997 | [8] 0.988 | [9] 1.01 | S. cerevisiae deletion strains, locus YKL009W, strain mrt4, hits give low values 1 | S. cerevisiae deletion strains, locus YKL068W, hits give low values 0.989 | S. cerevisiae deletion strains, locus YKL085W, strain MDH1 (second series), hits give low values 0.986 | S. cerevisiae deletion strains, locus YKL085W, strain MDH1, hits give low values 0.986 | S. cerevisiae deletion strains, locus YKL190W, strain CNB1, hits give low values 1 | S. cerevisiae deletion strains, locus YKR001C, strain vps1, hits give low values 0.996 | [10] 0.95 | S. cerevisiae deletion strains, locus YLR058C, strain SHM2, hits give low values 0.999 | S. cerevisiae deletion strains, locus YLR102C, strain apc9, hits give low values 0.998 | [11] 0.946 | S. cerevisiae deletion strains, locus YLR268W, strain sec22, hits give low values 0.99 | S. cerevisiae deletion strains, locus YLR330W, strain CHS5, hits give low values 1 | S. cerevisiae deletion strains, locus YLR342W, strain FKS1 (second series), hits give low values 1.05 | S. cerevisiae deletion strains, locus YLR371W, strain rom2, hits give low values 0.993 | S. cerevisiae deletion strains, locus YLR418C, strain cdc73, hits give low values 0.947 | S. cerevisiae deletion strains, locus YML016C, strain PPZ1, hits give low values 1.01 | S. cerevisiae deletion strains, locus YML032C, strain rad52, hits give low values 0.994 | S. cerevisiae deletion strains, locus YML124C, strain tub3, hits give low values 0.985 | S. cerevisiae deletion strains, locus YMR078C, strain ctf18, hits give low values 0.989 | S. cerevisiae deletion strains, locus YMR223W, strain ubp8, hits give low values 0.99 | [12] 1.01 | [13] 0.86 | S. cerevisiae deletion strains, locus YNL067W, strain RPL9B, hits give low values 0.994 | S. cerevisiae deletion strains, locus YNL128W, strain TEP1, hits give low values 0.995 | [14] 0.996 | S. cerevisiae deletion strains, locus YNL233W, strain BNI4, hits give low values 0.996 | S. cerevisiae deletion strains, locus YNL250W, strain rad50, hits give low values 0.982 | S. cerevisiae deletion strains, locus YNL271C, strain bni1, hits give low values 0.997 | S. cerevisiae deletion strains, locus YNL298W, strain CLA4, hits give low values 0.991 | S. cerevisiae deletion strains, locus YNL307C, strain MCK1, hits give low values 0.973 | [15] 1 | S. cerevisiae deletion strains, locus YNR052C, strain pop2, hits give low values 0.993 | [16] 0.963 | S. cerevisiae deletion strains, locus YOL012C, strain htz1 1.39 | S. cerevisiae deletion strains, locus YOL147C, strain pex11, hits give low values 0.984 | S. cerevisiae deletion strains, locus YOR061W, strain CKA2, hits give low values 1 | S. cerevisiae deletion strains, locus YOR069W, strain VPS5, hits give low values 1 | S. cerevisiae deletion strains, locus YOR136W, strain idh2, hits give low values 0.986 | S. cerevisiae deletion strains, locus YOR144C, strain elg1, hits give low values 0.986 | S. cerevisiae deletion strains, locus YOR184W, strain ser1, hits give low values 0.992 | S. cerevisiae deletion strains, locus YOR316C, strain cot1, hits give low values 0.994 | [17] 0.999 | [18] 0.999 | S. cerevisiae deletion strains, locus YPR119W, strain clb2, hits give low values 0.982 | S. cerevisiae deletion strains, locus YPR141C, strain kar3, hits give low values 0.997 | S. cerevisiae deletion strains, locus YPR163C, strain tif3, hits give low values 0.985 | S. cerevisiae deletion strains, locus YPR167C, strain met16, hits give low values 0.992 | S. cerevisiae deletion strains, strain wtn01, hits give low values 0.983 | S. cerevisiae strains, strain wild type, hits give low values 0.999

OC1(c2ccc(F)cc2)Cc2ccccc2C2=NCCN21 (stereo not drawn)
inactive: [1] 0.99 | [2] 0.987 | [3] 0.997 | [4] 0.932 | [5] 0.993 | [6] 0.98 | [7] 0.903 | S. cerevisiae deletion strains, locus YHR087W, strain rtc3, hits give low values 0.987 | S. cerevisiae deletion strains, locus YJL187C, strain SWE1, hits give low values 1.01 | [8] 1 | [9] 0.961 | [10] 0.975 | S. cerevisiae deletion strains, locus YLR058C, strain SHM2 (second series), hits give low values 0.983 | S. cerevisiae deletion strains, locus YLR085C, strain ARP6, hits give low values 0.954 | [11] 0.968 | S. cerevisiae deletion strains, locus YML094W, strain GIM5, hits give low values 0.982 | S. cerevisiae deletion strains, locus YMR219W, strain ESC1, hits give low values 0.998 | [12] 0.894 | [13] 0.925 | [14] 0.985 | S. cerevisiae deletion strains, locus YNL298W, strain CLA4 (second series), hits give low values 0.986 | [15] 0.992 | S. cerevisiae deletion strains, locus YNR030W, strain Alg12, hits give low values 0.98 | [16] 0.93 | [17] 0.866 | [18] 0.986 | S. cerevisiae deletion strains, locus YPR135W, strain CTF4, hits give low values 0.915

From PubChem BioAssay AID1159580 (chemical genetic matrix, 2015)
